In the library only some 0.7% were active in any assay of this set; here they are far more common.
PINK1 expr mod: A Quantitative High throughput Screen to Identify Chemical Modulators of PINK1 Expression; PINK1 immunofluorescence, high-content cytometry, 24 h; Potency, µM (titrated, usually from 76.6 µM), for inactives: at the highest dose activation (PINK1 increase), most hits filed as activators; 410,000 tested, 0.2% active; active means well fitted activation curve with a large enough effect; inconclusive means small, poorly fitted or top-dose-only effect; cell line not stated here; further: % of control where 0% means no effect; nearly all actives have a fitted effect of over 65% in size
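Stable cell line, 250 cells/well, 12 h attachment; compounds pinned at 5 concentrations, 24 h; CCCP control. Fixed with nuclear dye, primary antibodies 12 h at 10 degrees C, secondary plus cell stain; laser-scanning cytometer read.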
Vif-APOBEC3G blk: qHTS for Inhibitors of Vif-A3G Interactions: qHTS | Potency, µM (top dose mostly 46.1 µM), without a hit: top-dose activity, negative = active, most hits filed as inhibitors | AID 602310, 2012 | 410,000 tested, 0.076% active | HeLa A3G-eYFP + Vif (tagged APOBEC3G with the HIV-1 protein that degrades it), YFP fluorescence, overnight | DNA dC->dU-editing enzyme APOBEC-3G (Homo sapiens), Q9HC16; further: on the % scale 0 is the no-effect control and ±100 the full control effect; nearly all actives have a fitted effect of over 60% in size
Target sequence (Q9HC16 whole entry, looked up): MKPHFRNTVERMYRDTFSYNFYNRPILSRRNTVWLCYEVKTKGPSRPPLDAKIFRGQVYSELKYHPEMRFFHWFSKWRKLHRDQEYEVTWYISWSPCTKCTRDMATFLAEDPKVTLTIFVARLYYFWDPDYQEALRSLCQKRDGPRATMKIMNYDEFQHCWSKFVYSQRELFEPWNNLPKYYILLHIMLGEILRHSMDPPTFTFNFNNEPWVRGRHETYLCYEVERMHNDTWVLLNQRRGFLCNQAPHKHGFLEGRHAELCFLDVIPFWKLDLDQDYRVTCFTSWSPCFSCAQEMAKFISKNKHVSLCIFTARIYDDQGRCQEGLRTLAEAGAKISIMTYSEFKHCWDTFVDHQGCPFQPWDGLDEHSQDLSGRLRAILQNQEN
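HeLa cells stably expressing Vif and C-terminally eYFP-tagged A3G, seeded overnight at 37 deg C, then exposed to compound by pintool overnight at 37 deg C. Rise in yellow fluorescence (Ex 488/Em 500-530, Acumen) marks blocked Vif-driven A3G degradation.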
GLS inhibitor: qHTS for Inhibitors of Glutaminase (GLS) | Glutaminase kidney isoform, mitochondrial (Homo sapiens), O94925 | GLS enzymatic activity, qHTS titration | Potency, µM (titrated, usually from 45.5 µM), inactives show at the highest dose activity change, negative = inhibition, hits mostly inhibitors | 410,000 tested, 0.21% active | AID 624170, 2012; further: on the % scale 0 is the no-effect control and ±100 the full control effect
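Human kidney-isoform GLS in 45 mM KH2PO4 pH 8.2, 0.02% Tween-20, with compound, started with 1mM L-Glutamine (added stock). Glutamate oxidase/HRP/Amplex red coupled fluorescence read at start and after 30 min at RT.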
Vif-APOBEC3F blk: qHTS for Inhibitors of Vif-A3F Interactions: qHTS; 390,000 tested, 0.2% active; Potency, µM (doses to about 46.1 µM), for the others: top-dose activity, negative = active; HeLa A3F-eYFP + Vif (tagged APOBEC3F with the HIV-1 protein that degrades it), YFP fluorescence increase; AID 602313, 2012; further: % of control where 0% means no effect; nearly all actives have a fitted effect of over 65% in size
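Fluorescence increase (Ex 488/Em 500-530) after overnight compound treatment at 37 deg C flags inhibition of Vif-driven A3F-eYFP loss in stable HeLa A3F-eYFP/Vif cells seeded overnight beforehand.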
Epigenetic derep: Quantitative High-Throughput Screen for Regulators of Epigenetic Control; murine LDR cells, GFP reporter derepression, 30 h; Potency, µM (highest dose often 53.9 µM), inactives show top-dose GFP activation, actives largely listed as activators; 280,000 tested, 0.2% active; AID 1865, 2009; further: % of control where 0% means no effect; nearly all actives have a fitted effect of over 60% in size
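GFP-positive cell count by laser-scanning cytometry (objects 20–120 um) after 30 h, 37 C compound exposure of murine LDR cells; reporter is CMV-GFP integrated at a silenced locus, inducible by HDAC or DNMT inhibitors.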
Numbers without * were called inactive; u = inconclusive; x = no result shown; [ ] = remark or other dose. Unless noted, the call rests on the fitted dose curve; in most records, active means well fitted curve in the direction sought with a large enough effect; inconclusive means small, poorly fitted or top-dose-only effect, or another doubt; inactive means no such curve, though single readings can be large; an effect the other way counts as inactive or inconclusive. Potency means the concentration at half of the fitted maximal effect.

SMILES	PINK1 expr mod	Vif-APOBEC3G blk	GLS inhibitor	Vif-APOBEC3F blk	Epigenetic derep
O=C(O)c1ccc2nc(-c3ccco3)c(-c3ccco3)nc2c1	-2%	2%	7.1µM*	-2%	5%
CC/C=C\C/C=C\C/C=C\CCCCCCCC(=O)O	1%	1%	22µM*	u	11%
Cc1cccc(-n2c(CCn3nc(C)c([N+](=O)[O-])c3C)n[nH]c2=S)c1	11µM*	2%	-5%	-2%	0%
CC(=O)Nc1ccc(/C=C/c2sc3ccccc3[n+]2CCCCI)cc1	0%	-7%	x	x	x
CC(C)c1nc(C(=O)N2CCOc3ccc(CN4CCN(c5ccccn5)CC4)cc3C2)cs1	-1%	x	x	x	x
Cc1ccc(C)c2c1NC(C(=O)O)C1CC=CC21 (stereo not drawn)	0%	-3%	x	x	x
O=C1N/C(=C/c2cccn2-c2ccccc2)C(=O)N1Cc1ccc(F)cc1	u	-1%	-10%	-1%	7.1µM*
O=C(Nc1ccc(Br)c2ccccc12)c1ccc2ccccc2c1O	25µM*	-1%	16%	-11%	5%
COCCN1CCN(C(=O)c2cnn(-c3nccc(-c4ccccc4F)n3)c2-c2ccco2)CC1	0%	x	x	x	x
CN(C)CCCN(C(=O)/C=C/c1cccs1)c1nc2ccc(F)cc2s1	-1%	u	7%	11µM*	3%
CCSc1nnc(-c2sc3nnc(-c4ccccc4)c(-c4ccccc4)c3c2N)o1	0%	3.2µM*	-3%	13µM*	u
O=C1CC(NC2CCN(C(=O)c3cccc(F)c3)CC2)C(=O)N1 (stereo not drawn)	0%	0%	11µM*	2%	x
COc1ccccc1CNC(=O)c1cnn(-c2nccc(-c3cccs3)n2)c1C	3%	x	x	x	x
CCN1CCc2c(sc(NC(=O)c3ccc(S(=O)(=O)N(CC)c4ccccc4)cc3)c2C(N)=O)C1	18%	u	-25%	u	x
Cc1nonc1CN(C)C(=O)C1CC12CCN(C(=O)/C=C/c1cccc(Cl)c1)CC2 (stereo not drawn)	0%	x	x	x	x
CCc1ccc(Oc2nc3c(C)cccn3c(=O)c2/C=C(\C#N)c2nc3ccccc3[nH]2)cc1	u	-1%	0%	-29%	11µM*
Cc1cccc(C(=O)NCc2nc(-c3cccc(NC(=O)c4ccoc4C)c3)oc2C)n1	0%	x	x	x	x
CCN(CC)C(=O)c1sc2nc(-c3cccs3)cc(-c3cccs3)c2c1N	2%	-27%	14%	u	u
Cc1nn(C)cc1CN1CCOc2ccc(CN3CCC(Oc4cccnc4)CC3)cc2C1	-1%	x	x	x	x
C/C(=N\NC(=O)c1cccc(Cl)c1)C1C(=O)c2ccccc2C1=O	40µM*	3%	12%	10%	-4%
O=C(COC(=O)c1cc(NS(=O)(=O)c2cccs2)ccc1O)Nc1cc(Cl)ccc1Cl	9%	-11%	9%	-31%	0%
CCc1cc2cc3c(cc2nc1SCC(=O)Nc1nnc(C)s1)OCCO3	12%[38.3 µM]	-2%	-12%	3%	5%
O=C(N/N=C/c1c(O)n(-c2ccc(Cl)cn2)c(=O)c2ccccc12)c1ccncc1	3%	-19%	-26%	22µM*	0%
CCCC(=O)O[C@]1(C(=O)COC(=O)CC)[C@@H](C)C[C@H]2[C@@H]3CCC4=CC(=O)C=C[C@@]4(C)[C@@]3(F)[C@H](O)C[C@@]21C	x	x	-20%	x	x
Cc1ccc(CNc2nc3ccc(C)cc3n3cnnc23)cc1	5%	-3%	-6%	-17%	2%
SMILES	PINK1 expr mod	Vif-APOBEC3G blk	GLS inhibitor	Vif-APOBEC3F blk	Epigenetic derep
ClC(Cl)(c1nnnn1-c1ccccc1)c1nnnn1-c1ccccc1	-2%	-22%	10µM*	-9%	0%
C=CCN1C=CC(=C/C=C(/C#N)C(=O)OCC)C=C1	u	u	6%	11µM*	u
CC(=O)[C@@H]1[C@@H]2C(=O)N(Cc3ccccc3)C(=O)[C@@H]2C2c3ccccc3C=CN21 (stereo partly drawn)	11µM*	-9%	-1%	-11%	1%
CN(C)c1ccc(/C=C/c2ccc3ccccc3n2)cc1	u	-19%	14%	u	u
CC(C)(C)Cc1c(-c2ccc(Br)cc2)nc2ccc(Br)cn12	40µM*	-8%	3%	u	x
CN(C)C(=O)c1ccc(Nc2nnc(-c3ccc(O)cc3)c3ccccc23)cc1	4%	-14%	11µM*	-1%	x
CCN(CC)c1ccc2cc(C(N)=O)c(=N)oc2c1	u	u	0%	11µM*	168%
O=C1Nc2ccccc2Oc2cc([N+](=O)[O-])ccc21	1%	-8%	1%	u	3%
Cc1cc(C)c2c(=O)cc(C(=O)Nc3sc4c(c3C(=O)NCc3ccco3)CCCC4)oc2c1	2%	2%	-27%	-4%	-1%
CCN(CC(=O)Nc1c(F)cccc1F)C(=O)c1ccc2ccccc2n1	2%	-1%	2%	-4%	x
CC(C)C[C@@H](CNCC(=O)[C@H](Cc1c[nH]c2ccccc12)NC(=O)c1[nH]cnc1C(=O)N[C@@H](C)CN)NC(=O)c1nc[nH]c1C(=O)N[C@@H](CC(=O)O)C(=O)O	1%	-9%	10µM*	4%	x
CN1C2CCC1/C(=C\c1ccc(F)cc1)C(=O)/C2=C/c1ccc(F)cc1	7%	-21%	6%	u	u
Cc1cc2nc(-c3ccc(SCC(=O)Nc4ccc(S(=O)(=O)N5CCCC5)cc4)nc3)[nH]c2cc1C	4%	-7%	-16%	11µM*	7%
COc1ccc(CN2CCCC(c3nc(-c4ccncc4)ncc3-c3ccccc3C)C2)c(OC)c1 (stereo not drawn)	1%	x	x	x	x
COc1cc(C2=NOC(C(=O)NCc3ccc(F)cc3)C2)cc(OC)c1OC (stereo not drawn)	6%[38.3 µM]	u	0%	-16%	0%
O=[N+]([O-])c1ccc(O)c(C(C#Cc2ccccc2)N2CCOCC2)c1 (stereo not drawn)	40µM*	-2%	-2%	3%	0%
O=C(O)c1ccccc1-c1ccc(C=c2sc3nc4cc(Br)cnc4n3c2=O)o1	-1%	-4%	7.9µM*	x	x
Cc1ccc2c(c1)N(C)/C(=C/c1cccc[n+]1C)S2	u	u	-2%	11µM*	x

Screening results from PubChem BioAssay.
